NIH3T3 tox – kills NIH 3T3 cells; Potency, µM (highest dose often 96.7 µM), inactives show at the top dose activity change, negative = cytotoxicity, actives largely listed as inhibitors; NIH 3T3 viability, CellTiter-Glo ATP luminescence, 48-72 h; AID 1345082; actives 4.3% (n = 94,000); also: % is scaled to controls: 0 for no effect and ±100 for the full control effect; nearly all actives have a fitted effect of over 55% in size
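Cytotoxicity was measured by CellTiter-Glo ATP luminescence after 48 or 72 h compound exposure at 37 °C. Mouse NIH 3T3 fibroblasts were seeded at 400 cells/well and dosed by 23 nL pin transfer.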
FLuc inh – blocks purified firefly luciferase enzyme activity. P08659. purified P. pyralis luciferase, luminescence, biochemical. Potency, µM (series often up to 115 µM), actives largely listed as inhibitors. actives 2.5% (n = 76,000). AID 1347043; also: % is scaled to controls: 0 for no effect and ±100 for the full control effect; nearly all actives have a fitted effect of over 65% in size
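FLuc 10nM, D-luciferin 10uM, ATP 10uM, Mg acetate 10mM, Tris acetate pH 7.5, Tween/BSA; cpd qHTS; enzyme added last; CCD luminescence.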
hNpr1 antagonist – human Npr1 receptor antagonism; HEK293 hNpr1 GloSensor cGMP, ANP-stimulated luminescence; Potency, µM (series often up to 46.3 µM), without a hit: top-dose activity change, negative = inhibition, actives largely listed as inhibitors; actives 1.6% (n = 76,000); calls by dose curve; also: % is scaled to controls: 0 for no effect and ±100 for the full control effect; nearly all actives have a fitted effect of over 60% in size
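HEK293 cells stably expressing human Npr1 and cGMP GloSensor pGS-40F, loaded 2 h with 2% GloSensor reagent, given compound 30 min at room temperature. Luminescence read before and 20 min after 0.1 nM hNppA.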
HEK cytotox – HEK 293 cell cytotoxicity; HEK 293 viability, ATP luminescence (CellTiter-Glo), 48-72 h; Potency, µM (series often up to 115 µM), for the others: at the highest dose activity change, negative = cytotoxicity, actives largely listed as inhibitors; actives 6.6% (n = 94,000); also: % is scaled to controls: 0 for no effect and ±100 for the full control effect; nearly all actives have a fitted effect of over 60% in size
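ATP-coupled CellTiter-Glo luminescence served as viability read-out, recorded 10 min after reagent addition at room temperature. HEK 293 cells, 250 cells/well, had been incubated with pintool-transferred compound for 48 or 72 hr at 37 degree Celsius.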
GPT2 inh – GPT2 alanine aminotransferase inhibition | Q8TD30 | Recombinant GPT2, coupled pyruvate oxidase/HRP Amplex Red fluorescence | Potency, µM (titrated, usually from 57.7 µM), without a hit: top-dose activity change, negative = inhibition, hits mostly inhibitors | actives 0.25% (n = 100,000); also: % is scaled to controls: 0 for no effect and ±100 for the full control effect; nearly all actives have a fitted effect of over 60% in size
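Fluorescence of coupled pyruvate oxidase/HRP/Amplex Red system (50uM Amplex, 30 min, dark) reports pyruvate formed by GPT2. Enzyme reaction: 10ng/uL GPT2, 2mM L-alanine, 250uM a-KG, 30 min room temperature, pH 7.5; 50uM AOA control.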
NPR1 antag cnf – hNpr1 antagonism, confirmation assay. shares compounds with hNpr1 antagonist. HEK293 hNpr1 cGMP GloSensor luminescence, ANP-stimulated. Potency, µM (highest dose often 57.6 µM), for the others: at the highest dose activity change, negative = inhibition, hits mostly inhibitors. actives 76% (n = 1,400); calls by dose curve; also: nearly all actives have a fitted effect of over 70% in size
Npr2 selectivity – antagonizes human Npr2, subtype selectivity check; shares compounds with hNpr1 antagonist; AID 1347046; actives 67% (n = 1,400); Potency, µM (top dose mostly 57.6 µM), without a hit: at the top dose activity change, negative = inhibition, most hits filed as inhibitors; HEK293 hNpr2 GloSensor cGMP luminescence, CNP-stimulated; calls by dose curve; also: nearly all actives have a fitted effect of over 70% in size
Target sequence (P20594 whole entry, looked up): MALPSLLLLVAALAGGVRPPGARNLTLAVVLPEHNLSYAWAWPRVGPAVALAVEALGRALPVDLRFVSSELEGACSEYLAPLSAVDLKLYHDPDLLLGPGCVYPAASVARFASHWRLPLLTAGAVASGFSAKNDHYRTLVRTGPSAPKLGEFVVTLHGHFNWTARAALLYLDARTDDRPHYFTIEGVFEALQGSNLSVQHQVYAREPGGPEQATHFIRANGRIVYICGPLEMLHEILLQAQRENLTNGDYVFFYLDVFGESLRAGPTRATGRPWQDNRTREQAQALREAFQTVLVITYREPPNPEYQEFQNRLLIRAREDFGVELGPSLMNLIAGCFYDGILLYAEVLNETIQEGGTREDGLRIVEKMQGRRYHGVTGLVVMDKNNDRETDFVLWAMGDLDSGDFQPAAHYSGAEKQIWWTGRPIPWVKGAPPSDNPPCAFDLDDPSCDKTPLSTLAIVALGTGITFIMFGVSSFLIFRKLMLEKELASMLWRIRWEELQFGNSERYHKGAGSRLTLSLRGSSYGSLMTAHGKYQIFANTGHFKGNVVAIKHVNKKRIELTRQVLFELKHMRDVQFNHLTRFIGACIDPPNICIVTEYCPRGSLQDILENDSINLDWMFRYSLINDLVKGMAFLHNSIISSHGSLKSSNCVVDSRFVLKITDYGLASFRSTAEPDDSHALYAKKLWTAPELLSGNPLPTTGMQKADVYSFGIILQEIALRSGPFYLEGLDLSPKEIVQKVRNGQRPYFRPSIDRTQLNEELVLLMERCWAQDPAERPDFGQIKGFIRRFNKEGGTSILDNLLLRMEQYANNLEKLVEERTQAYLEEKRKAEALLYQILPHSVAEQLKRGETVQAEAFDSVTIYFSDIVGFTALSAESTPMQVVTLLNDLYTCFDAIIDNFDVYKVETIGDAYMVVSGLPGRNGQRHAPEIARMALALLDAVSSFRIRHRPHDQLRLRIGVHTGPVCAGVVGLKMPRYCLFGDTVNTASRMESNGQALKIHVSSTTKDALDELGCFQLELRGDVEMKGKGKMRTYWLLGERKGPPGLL
FLuc counter – counter-screen for Npr1 antagonists: firefly luciferase inhibitors; shares compounds with hNpr1 antagonist; Potency, µM (doses to about 57.6 µM), without a hit: top-dose activity change, negative = inhibition, most hits filed as inhibitors; actives 0.7% (n = 1,400); purified FLuc enzyme, luminescence, Km substrate; AID 1347047; also: 0% is about no effect
GloSensor cGMP – reduces cGMP signal in GloSensor control cells | shares compounds with hNpr1 antagonist | HEK293 GloSensor cGMP, SNP-stimulated, luminescence | Potency, µM (doses to about 57.6 µM), for the others: top-dose activity change, negative = inhibition, actives largely listed as inhibitors | actives 69% (n = 1,400); calls by dose curve; also: % is scaled to controls: 0 for no effect and ±100 for the full control effect; nearly all actives have a fitted effect of over 70% in size
The depositor's hits bear a star; [ ] = dose if it differs, or a comment. In the library only some 10% were active in any assay of this set; here they are far more common. Unless noted, calls follow the shape of the dose curve; as a rule, active = well fitted curve in the direction sought with a large enough effect; inconclusive = small, poorly fitted or top-dose-only effect, or another doubt; inactive = no such curve, though single readings can be large; an effect the other way counts as inactive or inconclusive. Potency is read from the fitted curve at half-maximal effect.

COCCC(=O)N1CCCC(Cc2nc(C3CCOCC3)no2)C1 (centres undefined) was read as NIH3T3 tox inactive, FLuc inh inactive, hNpr1 antagonist -17.7%, HEK cytotox 2.7%, GPT2 inh -15.1%, NPR1 antag cnf -6.7%, Npr2 selectivity 1.5%, FLuc counter 1.4% and GloSensor cGMP 1.8%.
CCNC(=O)c1ccc2c(c1)C1(CCN(CC3CC3)C1)CN2Cc1ccccc1 (centres undefined) was read as NIH3T3 tox inconclusive, FLuc inh inactive, hNpr1 antagonist -7.5%[70.6 µM], HEK cytotox inconclusive and GPT2 inh inconclusive.
For Brc1ccc(CN2CCC(c3nc4ccncc4[nH]3)C2)cc1 (centres undefined) the results were NIH3T3 tox inconclusive, FLuc inh inactive, hNpr1 antagonist 11.2µM*, HEK cytotox inconclusive, GPT2 inh 4.7%, NPR1 antag cnf 24.3µM*, Npr2 selectivity 21.7µM*, FLuc counter -1.1% and GloSensor cGMP inconclusive.
O=C(Nc1ccccc1)O[C@@H]1CO[C@H]2[C@@H]1OC[C@@H]2NC(=O)c1ccc2c(c1)OCO2 was read as NIH3T3 tox inconclusive, FLuc inh inactive, hNpr1 antagonist 31.6µM*, HEK cytotox inconclusive, GPT2 inh inactive, NPR1 antag cnf inconclusive, Npr2 selectivity inconclusive, FLuc counter -11.4%[86.2 µM] and GloSensor cGMP inconclusive.
For COc1cccc(CCC(=O)N2CCC(Cc3nc(-c4cccc(OC)c4)no3)CC2)c1 the results were NIH3T3 tox inconclusive, FLuc inh inactive, hNpr1 antagonist 15.8µM*, HEK cytotox inconclusive, GPT2 inh 4.0%, NPR1 antag cnf 21.7µM*, Npr2 selectivity 21.7µM*, FLuc counter 0.6% and GloSensor cGMP 17.2µM*.
Screening O=C(NCc1cccs1)c1csc(N2CCN(c3ccccc3F)CC2)n1 returned NIH3T3 tox inconclusive, FLuc inh inactive, hNpr1 antagonist -27.6%, HEK cytotox inconclusive, GPT2 inh inactive, NPR1 antag cnf inconclusive, Npr2 selectivity inconclusive, FLuc counter -2.2% and GloSensor cGMP inconclusive.
O=C(NC1CCN(c2nccc(Nc3ccccc3F)n2)CC1)c1ccccc1F was read as NIH3T3 tox inconclusive, HEK cytotox inconclusive and GPT2 inh -10.0%.
Screening O=C(Nc1ccc(F)cc1)C1CCc2nc(N3CCN(C(=O)C4CCC4)CC3)sc2C1 (centres undefined) returned NIH3T3 tox inconclusive, FLuc inh inactive, hNpr1 antagonist 3.55µM*, HEK cytotox 10µM*, GPT2 inh 2.7%, NPR1 antag cnf 7.69µM*, Npr2 selectivity 10.9µM*, FLuc counter -20.2% and GloSensor cGMP 9.68µM*.
Screening O=C(Nc1cccc(Cl)c1)c1cc2n(n1)CC(c1ccc3c(c1)OCO3)OC2 (centres undefined) returned NIH3T3 tox inconclusive, FLuc inh inactive, hNpr1 antagonist -27.9%, HEK cytotox inconclusive and GPT2 inh inactive.
Cc1ccc(C)c(CN2C(=O)NC3(CCN(C(=O)Cc4cccc(F)c4)CC3)C2=O)c1 was read as NIH3T3 tox inconclusive, FLuc inh inactive, hNpr1 antagonist inconclusive, HEK cytotox inconclusive, GPT2 inh -17.8%, NPR1 antag cnf inconclusive, Npr2 selectivity inconclusive, FLuc counter 3.0% and GloSensor cGMP inconclusive.
Screening Cc1ccc(CNC(=O)N2CCC(Cc3ccc(C(=O)NC4CC4)cc3)CC2)cc1 returned NIH3T3 tox inconclusive, FLuc inh inactive, hNpr1 antagonist inconclusive, HEK cytotox inconclusive, GPT2 inh -10.3%, NPR1 antag cnf inconclusive, Npr2 selectivity inconclusive, FLuc counter 0.2% and GloSensor cGMP inconclusive.
Cn1nccc1C(=O)N1CCC2(CC1)OCCN(Cc1ccccc1F)C2=O was read as NIH3T3 tox -19.7%[138 µM], FLuc inh inactive, hNpr1 antagonist 31.6µM*, HEK cytotox inconclusive, GPT2 inh -10.3%[88.5 µM], NPR1 antag cnf 35.3µM*, Npr2 selectivity 31.4µM*, FLuc counter 0.1%[86.2 µM] and GloSensor cGMP 31.4µM*.
For Cc1cc(C)cc(-c2ccc(CN3CCCC(NC(=O)NC4CCCC4)C3)cc2)c1 (centres undefined) the results were NIH3T3 tox inconclusive, HEK cytotox inconclusive and GPT2 inh -7.5%.
`CCC1=C(C(=O)OC)C(c2ccc(C)cc2C)N2C(CC(=O)N3CCCC3)=CSC2=N1` (centres undefined) gave NIH3T3 tox -31.2%, FLuc inh inactive, hNpr1 antagonist inconclusive, HEK cytotox inconclusive and GPT2 inh inactive.
For NCc1cccc(-c2ccc(O)cc2)c1 the results were NIH3T3 tox -20.6%[138 µM], HEK cytotox -16.0%[172 µM] and GPT2 inh inconclusive.
`COc1cccc(-c2noc(N3CCCC3)n2)c1OC` gave NIH3T3 tox 2.8%, FLuc inh inconclusive, hNpr1 antagonist 5.4%, HEK cytotox 0.4% and GPT2 inh -7.7%.
For Cc1ccc(OCC(=O)N2CCC(Cc3nc(-c4ccc(F)cc4)no3)CC2)cc1 the results were NIH3T3 tox inconclusive, FLuc inh inactive, hNpr1 antagonist 7.94µM*, HEK cytotox inconclusive, GPT2 inh inactive, NPR1 antag cnf 10.9µM*, Npr2 selectivity 12.2µM*, FLuc counter -3.5% and GloSensor cGMP 9.68µM*.
Screening CCOc1ccc(CC(=O)N2CCC(Cc3nc(-c4ccccc4)no3)CC2)cc1 returned NIH3T3 tox inconclusive, FLuc inh inactive, hNpr1 antagonist 15.8µM*, HEK cytotox 22.4µM*, GPT2 inh inactive, NPR1 antag cnf 13.7µM*, Npr2 selectivity 17.2µM*, FLuc counter 9.1% and GloSensor cGMP 12.2µM*.
COc1ccc(CC(=O)N2CNC(=O)C23CCN(C(=O)C2CCN(C)CC2)CC3)cc1 was read as NIH3T3 tox -13.0%, HEK cytotox inactive and GPT2 inh -13.8%.
Screening COc1ccc(-c2noc(CC3CCN(C(=O)CCc4cccc(OC)c4)CC3)n2)cc1 returned NIH3T3 tox inconclusive, FLuc inh inactive, hNpr1 antagonist 12.6µM*, HEK cytotox inconclusive, GPT2 inh inactive, NPR1 antag cnf 21.7µM*, Npr2 selectivity 21.7µM*, FLuc counter 0.5% and GloSensor cGMP 17.2µM*.
